Source: PubChem BioAssay (Center for Chemical Genomics, University of Michigan)
The full list was thinned out, with hits kept by preference.
Dicer inh – human Dicer pre-microRNA cleavage inhibition | hit rate 6% among 47,000 | Q9UPY3 | z-score at 25 µM | cat-ELCCA pre-miR-21 Dicer processing, chemiluminescence; stronger effect = higher value; in the data active means z-score above about 3, passing the limit was not always enough;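 further: higher signal means more uncleaved substrate so more Dicer inhibition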
Each line names hits and unclear results; the compound was inactive in the other large screens.

COC(=O)c1cc(OC)c(OC)c(OC)c1N=C/C(C(C)=O)=C(\C)O	none
COc1ccc(C2=Nc3ccccc3SC(c3ccccc3)C2)c(O)c1 (stereo not drawn)	none
CC/C(=N\OC(=O)NS(=O)(=O)c1ccc(C)cc1)c1ccc(-c2ccccc2F)cc1	none
Cc1csc(NC(=O)COCC(=O)O)c1-c1nc2ccccc2s1	none
O=C(c1cccnc1)N(c1ccc2oc(=O)sc2c1)S(=O)(=O)c1cccc2cccnc12	Dicer inh 4.1
S=C(NNC(=S)Nc1ccccc1)Nc1ccccc1	Dicer inh 14
S=c1[nH]cnc2sc3c(c12)CCCC3	none
CNc1nc(-c2ccc(Cl)s2)cs1	none
Cc1ccc(-c2cc(C(F)(F)F)n3nc(C)cc3n2)cc1	none
CSc1ccc(CN2CCN(S(=O)(=O)c3ccccc3)CC2)cc1	none
COc1ccc(C2C3=C(CCCC3=O)N=C3c4ccccc4C(=O)C32)cc1 (stereo not drawn)	Dicer inh 8.7
COc1ccc(C2c3c(oc4ccccc4c3=O)C(=O)N2c2nccs2)cc1OC (stereo not drawn)	none
O=S(=O)(Cc1ccccc1)c1nc2ccccc2[nH]1	none
Cc1ccc(/C=C2/N=C(c3ccccc3)NC2=O)o1	none
CCOc1cc(C2C(C#N)=C(N)Oc3c2c(C)nn3-c2ccccc2)ccc1O (stereo not drawn)	none
CCCCOC(=O)C1=C(C)NC2=C(C(=O)CCC2)C1c1cc(Br)c(O)c(OC)c1 (stereo not drawn)	none
CSC(N)=Nc1ccccc1	none
Cc1cc2nc(-c3cc(N)ccc3Cl)oc2cc1C	none
O=C(OCc1ccccc1)c1cnc(Sc2ccccn2)nc1C(F)(F)F	none
O=C(O)CCCc1ccc2ccc3cccc4ccc1c2c34	Dicer inh 4
Cc1cc2n(n1)C(c1ccc(O)cc1O)Nc1ccccc1-2 (stereo not drawn)	none
O=S(=O)(c1ccc2ccccc2c1)N1CC=C(c2ccccc2)CC1	none
CCOC(=O)N1CCc2c(sc3c2C(=O)NC(c2cccc(Cl)c2)N3)C1 (stereo not drawn)	none
Cn1c(=O)c2c(nc(N3CCCCC3)n2Cc2ccc(Cl)cc2)n(C)c1=O	none
CCOC(=O)NC(=S)Nc1cc(C(C)(C)C)ccc1NC(C)=O	none
Cc1ccc(S(=O)(=O)n2nc(C)cc2C)cc1	none
Cc1[nH]c2ccccc2c1C1(O)C(=O)N(Cc2ccc(Cl)cc2)c2ccccc21 (stereo not drawn)	none
Cc1ccc(C(=O)O)c2c1NC(c1ccc(Cl)cc1)C1CC=CC21 (stereo not drawn)	none
O=C(Nc1ccc(F)cc1F)C(=S)N1CCOCC1	none
Cc1c(C(=O)N(Cc2cccs2)C2CCS(=O)(=O)C2)oc2ccccc12 (stereo not drawn)	none
O=c1oc2c(-c3cccc(Cl)c3)cc(O)cc2s1	Dicer inh 6.2
Cn1c(-c2ccc(-c3nc4ccccc4[nH]3)cc2)nc2cc(N)ccc21	Dicer inh 4.7
CC(C)CCNc1nc2c(c(=O)[nH]c(=O)n2C)n1CCO	none
Cc1ccccc1CN1C(=O)C(O)(CC(=O)c2ccc3c(c2)OCCO3)c2cc(Cl)ccc21 (stereo not drawn)	none
COc1cccc(C(=O)NCCN2CCN(c3ccc(Cl)cc3)CC2)c1	Dicer inh 3.9
COc1cc(OC)c(/C=C2\N=C(c3ccccc3)OC2=O)c(OC)c1	none
O=C(Nc1nnc(CCS(=O)(=O)c2ccc3ccccc3c2)s1)C1CCCCC1	none
COC(=O)C1=C(C)NC2=C(C(=O)CC(C)(C)C2)C1c1ccc(OC)cc1 (stereo not drawn)	none
CC1CCN(C(=O)Cn2cc(C(=O)C3CC3)c3ccccc32)CC1	Dicer inh 5.1
FC(F)(F)c1ccc(-c2nnc3ccc(N4CCCCC4)nn23)cc1	none
Nc1nc(-c2cccnc2)nn1C(=O)c1ccccc1	none
COc1cc(C(=O)NNC(=S)NC2CC3C=CC2C3)cc(OC)c1OC (stereo not drawn)	none
CN1Cc2sccc2C(c2ccc(O)c(O)c2)C1 (stereo not drawn)	Dicer inh 4.8
CSc1nc(C)nc(N(C)C)c1C#N	none
COC(=O)c1ccc(N2C(=O)C3C4c5ccccc5C(C)(c5ccccc54)C3C2=O)cc1 (stereo not drawn)	none
CCOC(=O)C1=C(C)NC2=C(C(=O)CCC2)C1c1ccc(OC(C)=O)c(OC)c1 (stereo not drawn)	none
Cc1cc(C)c(S(=O)(=O)N(C(=O)c2ccncc2)c2ccc3oc(=O)sc3c2)cc1C	Dicer inh 5
CCOC(=O)c1cc2cc(OCc3ccccc3)ccc2n1C(=O)c1ccccc1C(=O)O	Dicer inh 3.1
CC1(C)CC(=O)C2=C(C1)OC1=C(C(=O)CC(C)(C)C1)C2c1ccc(Br)cc1	none
CCOc1ccc(C2Nc3c(C)cccc3-c3cc(C)nn32)cc1 (stereo not drawn)	none
COc1ccc(OC)c(C2C(C(=O)OC(C)C)=C(C)NC3=C2C(=O)CC(c2ccc(Cl)cc2)C3)c1 (stereo not drawn)	none
CC(=O)/C(N=Nc1ccc(C)cc1[N+](=O)[O-])=C(\C)O	Dicer inh 3.23
CCOC(=O)c1cc(C)ccc1NC(=O)c1ccc(Cl)cc1	none
CS/C(=C(/C#N)S(=O)(=O)C(C)C)N1CCCCC1	Dicer inh 4.23
CCOC(=O)Cc1c(SC)c2ccccc2n1C	none
NC(=O)c1c(NC(=O)c2ccc(S(=O)(=O)N3CCCC3)cc2)sc2c1CCCC2	Dicer inh 3.4
Cc1cc(NC2=CC(=O)CC(C)(C)C2)n[nH]1	none
COc1cc(C(F)(F)F)nc2ccc(C)c(NC(=O)Nc3cc(Cl)cc(Cl)c3)c12	none
CCSc1nnc2c(n1)OC(C)=Nc1ccc(Br)cc1-2	Dicer inh 3.35
COc1ccc(C2CC(=O)C3=C(C2)Nc2ccccc2NC3c2ccc(F)cc2)cc1 (stereo not drawn)	none
CCCCCCCCO[C@@H]1O[C@H](CO)[C@@H](O)[C@H](O)[C@H]1O	none
COC(=O)C1=C(C(=O)OC)SC(=C2C(=S)C(C)(C)Nc3c(OC)cccc32)S1	none
CCN(CC)c1ccc(Nc2nc(-c3ccccn3)cs2)cc1	none
COc1cc(C2C(C(=O)OCc3ccccc3)=C(C)N=C3SCCC(=O)N32)ccc1OC(C)=O (stereo not drawn)	none
CCOC(=O)c1c(NC(=O)CCC(=O)O)sc2c1CCC(C(C)(C)C)C2 (stereo not drawn)	none
O=S(=O)(/N=C(\NNC(=S)Nc1cccc(F)c1)N1CCCC1)c1ccccc1	none
CC1=C(C(=O)OCC2CCCO2)C(c2cc3c(cc2Cl)OCO3)C2=C(CCCC2=O)N1 (stereo not drawn)	none
CCOc1cccc(C(c2c[nH]c3ccccc23)c2c[nH]c3ccccc23)c1OC	Dicer inh 4
Cc1ccc(S(=O)(=O)N(C(=O)c2ccncc2)c2ccc3oc(=O)sc3c2)c(C)c1	Dicer inh 7.7
CCN(CC)c1c([N+](=O)[O-])c(=O)sc2ccccc12	none
O=C1c2oc3ccccc3c(=O)c2C(c2ccc(O)cc2)N1c1nncs1 (stereo not drawn)	none
Cc1ccccc1OC1C(=O)N(Cc2ccc3c(c2)OCO3)C1c1ccc2c(c1)OCO2 (stereo not drawn)	none
CC(NC(=O)c1nn2c(c1Cl)NC(c1ccccc1)CC2C(F)(F)F)c1ccccc1 (stereo not drawn)	none
CCOC(=O)NNC(=S)Nc1cccc(C(F)(F)F)c1	none
Cc1ccc(C)n1-c1ccc(SCC(=O)O)cc1	none
CC(Oc1ccccc1-c1ccccc1)c1n[nH]c(=S)n1-c1ccccc1 (stereo not drawn)	Dicer inh 3.34
COC(=O)C1=C(C(=O)c2ccc(C)cc2)C(c2ccccc2OC)n2nnnc2N1 (stereo not drawn)	none
O=C1OC(Nc2ccc([N+](=O)[O-])cn2)c2ccccc21 (stereo not drawn)	none
c1ccc(-c2nc3c4ccccc4ccn3c2CN2CCOCC2)cc1	none
N#CC1=C(N)Oc2ccc3ccccc3c2C1c1ccccc1Cl (stereo not drawn)	none
CC[n+]1c(/C=C/c2ccc(N(C)C)cc2)ccn1-c1ccccc1	Dicer inh 3.3
O=C(c1ccncc1)N(c1ccc2oc(=O)sc2c1)S(=O)(=O)c1cccs1	Dicer inh 5.5
